Screen size: about 1,500 compounds; about 390 (26%) were called active. Not all results are given here. Results with a measured potency or affinity are listed apart. Values without a mark were called inactive. How the calls were made is not given here.
target: Histone-lysine N-methyltransferase NSD2 (Homo sapiens) (UniProt O96028); assay: NSD2 methyltransferase inhibitors, dose response, biochemical, AlphaScreen, cherry-picked samples (AID 1053173); settings: NSD2 H4 peptide methylation, 120 min; series mostly up to 10 µM; activity change, negative = inhibition: at the top concentration;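 further: 0% = neutral control wells and -100% = positive control wells on each plate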
Sequence (O96028 whole entry, looked up): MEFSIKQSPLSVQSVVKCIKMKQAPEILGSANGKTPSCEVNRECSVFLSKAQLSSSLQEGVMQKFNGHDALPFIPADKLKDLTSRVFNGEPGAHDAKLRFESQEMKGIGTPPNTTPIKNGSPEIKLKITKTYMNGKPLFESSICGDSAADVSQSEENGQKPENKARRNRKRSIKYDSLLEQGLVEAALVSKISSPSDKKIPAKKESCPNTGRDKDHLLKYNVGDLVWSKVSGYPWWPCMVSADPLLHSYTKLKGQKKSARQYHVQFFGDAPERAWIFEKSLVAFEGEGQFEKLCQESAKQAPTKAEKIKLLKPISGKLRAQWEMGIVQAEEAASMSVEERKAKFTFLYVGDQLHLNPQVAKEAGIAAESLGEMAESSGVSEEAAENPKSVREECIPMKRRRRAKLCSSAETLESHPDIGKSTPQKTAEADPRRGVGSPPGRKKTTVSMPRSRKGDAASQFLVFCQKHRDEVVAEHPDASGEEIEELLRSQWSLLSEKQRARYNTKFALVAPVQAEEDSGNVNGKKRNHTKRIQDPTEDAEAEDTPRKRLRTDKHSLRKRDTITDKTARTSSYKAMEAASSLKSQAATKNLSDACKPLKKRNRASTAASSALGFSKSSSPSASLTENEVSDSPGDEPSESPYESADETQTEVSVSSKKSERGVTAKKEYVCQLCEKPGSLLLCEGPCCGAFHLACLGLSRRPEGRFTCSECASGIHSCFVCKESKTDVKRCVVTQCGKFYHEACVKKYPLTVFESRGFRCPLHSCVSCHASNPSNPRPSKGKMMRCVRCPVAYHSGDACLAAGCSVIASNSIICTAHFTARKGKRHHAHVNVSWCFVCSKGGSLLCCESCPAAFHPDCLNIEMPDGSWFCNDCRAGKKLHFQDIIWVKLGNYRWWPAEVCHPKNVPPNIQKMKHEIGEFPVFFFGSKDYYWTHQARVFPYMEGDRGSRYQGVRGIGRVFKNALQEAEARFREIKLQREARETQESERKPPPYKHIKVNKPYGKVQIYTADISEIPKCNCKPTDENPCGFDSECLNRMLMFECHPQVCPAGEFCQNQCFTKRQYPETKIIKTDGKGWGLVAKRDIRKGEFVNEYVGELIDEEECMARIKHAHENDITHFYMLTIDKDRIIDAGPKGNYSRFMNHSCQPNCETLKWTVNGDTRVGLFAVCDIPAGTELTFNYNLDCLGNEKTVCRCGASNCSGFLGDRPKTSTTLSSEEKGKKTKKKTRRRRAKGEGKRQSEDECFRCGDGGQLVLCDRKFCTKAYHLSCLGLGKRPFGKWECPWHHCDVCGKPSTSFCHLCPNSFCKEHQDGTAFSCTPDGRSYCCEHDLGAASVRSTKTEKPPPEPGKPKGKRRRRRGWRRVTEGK

In order of falling “activity change, negative = inhibition” value:
1. COc1ccccc1N1CCN(S(=O)(=O)CCNC(=O)c2ccc(Br)o2)CC1  6.82%
2. O=C(CSc1ccc(-c2cccnc2)nn1)N1CCCC1  3.73%
3. CC(=O)C1=C(O)C(=O)N(CCc2c[nH]c3ccccc23)C1c1ccco1 (centres undefined)  3.52%
4. C/C(=C\C(=O)c1ccccc1)Nc1ccc(O)cc1  1.87%
5. CCc1c(C)nc2ncnn2c1Nc1ccc(C)cc1  1.68%
6. CCCCn1c(Cn2nc(C(=O)O)c3ccccc3c2=O)nc2cc(S(N)(=O)=O)ccc21  1.6%
7. Cc1cc(C)n(-c2nc(NCC(C)O)c3c4c(sc3n2)COC(C)(C)C4)n1 (centres undefined)  1.56%
8. CCCc1cc(=O)[nH]c(SCc2cc(=O)oc3cc(C)c(C(C)C)cc23)n1  1.35%
9. COc1ccc(-c2nnc(SCC(=O)c3ccc(O)cc3O)o2)cc1  1.31%
10. Cc1cc(C)cc(NC(=O)C2C3C=CC4(O3)C2C(=O)N(CCCN2CCCC2)C4C(=O)NC2CCCC(C)C2C)c1 (centres undefined)  1.04%
11. COc1cccc(C(C(=O)NC2CCCC2)N(C(=O)c2csnn2)C2CC2)c1 (centres undefined)  0.925%
12. COc1cccc(CNC(=O)CSc2nnc3c(n2)[nH]c2ccccc23)c1  -0.049%
13. COc1cc(-c2nnn(Cc3ccccc3C)n2)cc(OC)c1OC  -0.317%
14. Fc1ccccc1NC(=S)Nc1cccc2cnccc12  -0.635%
15. CCOC(=O)c1nnn(-c2nonc2OC)c1-c1ccccc1  -1.04%
16. CCOc1ccc(S(=O)(=O)N2CCCC(C(=O)NCCN3CCOCC3)C2)cc1Cl (centres undefined)  -1.23%
17. N#Cc1c(N)n(-c2ccc(C(=O)O)cc2)c2nc3ccccc3nc12  -1.49%
18. Cc1ccc(S(=O)(=O)N2CCC(NC(=O)c3cccnc3)CC2)cc1Cl  -1.49%
19. CCCCn1nnc(NC(=O)c2ccco2)n1  -1.6%
20. Nc1nc(COC(=O)c2ccco2)nc(Nc2ccccc2)n1  -2.2%
21. CCOC(=O)Cn1ncc(-c2ccccc2)c1N  -2.26%
22. CC(=O)c1ccc(N2CCN(C(=O)[C@H](C)NC(=O)c3ccccc3Cl)CC2)cc1  -2.29%
23. CCn1c(-c2cc3c(C(F)(F)F)nn(C)c3s2)n[nH]c1=S  -2.33%
24. Cc1ccc(Sc2ncccc2C(N)=O)cc1  -2.36%
25. CNC(=O)COC(=O)/C=C/c1cccs1  -2.65%
26. COc1ccccc1N1CCN(C2CCN(C(=O)c3cccc(F)c3)CC2)CC1  -2.67%
27. Cc1cc(-c2ccc(C)c(S(=O)(=O)N3CCN(c4ccccn4)CC3)c2)on1  -3.06%
28. CCC(=O)N1CCN(c2ccc(Cl)cc2NC(=O)c2ccc(Br)o2)CC1  -3.46%
29. CC(=O)Nc1ccc(S(=O)(=O)NCCSCc2c(Cl)cccc2Cl)cc1  -3.69%
30. Cc1cccc(NCCNc2cccc(C)c2)c1  -4.46%
31. C=CCn1c(NS(=O)(=O)c2ccccc2)c(S(=O)(=O)c2ccc(C)cc2)c2nc3ccccc3nc21  -4.72%
32. COc1cnc(-c2ccccn2)nc1Oc1cccc(C(F)(F)F)c1  -6.31%
33. Clc1cccc(N2CCN(CCCN3CCN(c4ccccc4)CC3)CC2)c1  -6.37%
34. CCCc1[nH]n(-c2nc3ccccc3s2)c(=O)c1C=NCCCN(CC)CC  -8.45%
35. NS(=O)(=O)c1ccc(N/N=C/c2ccc(O)c(O)c2O)c([N+](=O)[O-])c1  -9.13%
36. Oc1cccc2c(NC(=S)Nc3ccc(OC(F)F)cc3)cccc12  -10.1%
37. O=C1Nc2cc(C(=O)N3CCC(N4CCCCC4)CC3)ccc2S/C1=C\c1ccccc1  -12.6%
38. N#Cc1c2nc3ccccc3nc2n2cc(NC(=O)c3ccc(F)cc3)ccc12  -13.8%
39. CCCCn1c(NS(=O)(=O)c2ccccc2)c(S(=O)(=O)c2ccc(C)cc2)c2nc3ccccc3nc21  -15.4%

From PubChem BioAssay AID1053173 (Broad Institute, 2014)
